Laboratory results as given in PubChem BioAssay (NCATS).
Results filed as inconclusive are left out. Activity calls are given as the source filed them. Calls come from the whole dose curve; as a rule, active = well fitted curve in the direction sought with a large enough effect; inconclusive = small, poorly fitted or top-dose-only effect, or another doubt; inactive = no such curve, though single readings can be large; an effect the other way counts as inactive or inconclusive.

Columns and labels:
[1] = qHTS of pediatric cancer cell lines to identify multiple opportunities for drug repurposing: Confirmatory screen for SJ-GBM2 cells (AID 1347116); note: nearly all actives have a fitted effect of over 60% in size; note: potency is the fitted concentration of half-maximal effect
How it was run: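 Viability measured as metabolically active cells via CellTiter-Glo luminescence following 48 hours of compound exposure, 11-point dilutions in confirmatory testing. 500-1,000 cells/well plated 5 hours before dosing; controls were DMSO and 2.3 µM bortezomib.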

[2] = qHTS of pediatric cancer cell lines to identify multiple opportunities for drug repurposing: Confirmatory screen for BT-37 cells (AID 1347117); note: nearly all actives have a fitted effect of over 55% in size; note: potency is the fitted concentration of half-maximal effect
How it was run: (§1)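 Cells (500-1,000/well) in growth media were settled 5 h at 37 degrees C, then given compounds for 48 h. Viability was read as CellTiter-Glo luminescence. Primary runs used MIPE at 11 points (0.78 nM-46 µM) and NPC at 8 points (0.59 nM-46 µM); follow-ups used 11 points.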

[3] = qHTS of pediatric cancer cell lines to identify multiple opportunities for drug repurposing: Confirmatory screen for TC32 cells (AID 1347118);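 note: cells exposed to compound for 48 h before the read; nearly all actives have a fitted effect of over 65% in size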; note: potency is the fitted concentration of half-maximal effect
How it was run: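 qHTS, TC32, 48 h drug treatment, CellTiter-Glo luminescence as a proxy for metabolically active cells; primary top concentration 46 µM (MIPE 11-pt, NPC 8-pt); confirmatory 11-pt.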

[4] = qHTS of pediatric cancer cell lines to identify multiple opportunities for drug repurposing: Confirmatory screen for MG 63 (6-TG R) cells (AID 1347119); note: nearly all actives have a fitted effect of over 55% in size; note: potency is the fitted concentration of half-maximal effect
How it was run: as §1

[5] = qHTS of pediatric cancer cell lines to identify multiple opportunities for drug repurposing: Confirmatory screen for control Hh wild type fibroblast cells (AID 1347121); note: nearly all actives have a fitted effect of over 70% in size; note: potency is the fitted concentration of half-maximal effect
How it was run: as §1

[6] = qHTS of pediatric cancer cell lines to identify multiple opportunities for drug repurposing: Confirmatory screen for U-2 OS cells (AID 1347122); note: nearly all actives have a fitted effect of over 65% in size; note: potency is the fitted concentration of half-maximal effect
How it was run: as §1

[7] = qHTS of pediatric cancer cell lines to identify multiple opportunities for drug repurposing: Confirmatory screen for Rh41 cells (AID 1347123);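 note: 48 h compound exposure; nearly all actives have a fitted effect of over 60% in size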; note: potency is the fitted concentration of half-maximal effect
How it was run: as §1

[8] = qHTS of pediatric cancer cell lines to identify multiple opportunities for drug repurposing: Confirmatory screen for RD cells (AID 1347124);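 note: cells exposed to compound for 48 h before viability readout; nearly all actives have a fitted effect of over 65% in size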; note: potency is the fitted concentration of half-maximal effect
How it was run: as §1

[9] = qHTS of pediatric cancer cell lines to identify multiple opportunities for drug repurposing: Confirmatory screen for Rh18 cells (AID 1347125); note: nearly all actives have a fitted effect of over 55% in size; note: potency is the fitted concentration of half-maximal effect
How it was run: as §1

[10] = qHTS of pediatric cancer cell lines to identify multiple opportunities for drug repurposing: Confirmatory screen for Rh30 cells (AID 1347126); note: nearly all actives have a fitted effect of over 55% in size; note: potency is the fitted concentration of half-maximal effect
How it was run: as §1

[11] = qHTS of pediatric cancer cell lines to identify multiple opportunities for drug repurposing: Confirmatory screen for OHS-50 cells (AID 1347128); note: potency is the fitted concentration of half-maximal effect
How it was run: as §1

[12] = qHTS of pediatric cancer cell lines to identify multiple opportunities for drug repurposing: Confirmatory screen for SK-N-SH cells (AID 1347129);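 note: cells exposed to compound for 48 h before viability read; nearly all actives have a fitted effect of over 60% in size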; note: potency is the fitted concentration of half-maximal effect
How it was run: as §1

[13] = system: Zika virus NS2B-NS3 protease; assay: Primary screen GU AMC qHTS for Zika virus inhibitors (AID 1347154); note: nearly all actives have a fitted effect of over 70% in size; note: potency is the fitted concentration of half-maximal effect
How it was run: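 Unlinked Zika NS2B hydrophilic domain/NS3 protease domain noncovalent complex (25 nM final) in 10 mM Tris-HCl pH 8.0, 0.01% Tween 20, with AMC peptide substrate. Fluorescence (ex 340, em 450 nm) change over 15 min, room temperature; percent inhibition fitted to 4-parameter Hill equation.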

[14] = system: Zika virus NS2B-NS3 protease (unlinked); assay: Optimization of GU AMC qHTS for Zika virus inhibitors: Unlinked NS2B-NS3 protease assay (AID 1347151); note: series mostly up to about 52 µM; nearly all actives have a fitted effect of over 80% in size
How it was run: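 Noncovalent NS2B hydrophilic domain–NS3 protease complex (25 nM final) in 10 mM Tris-HCl pH 8.0, 0.01% Tween 20; AMC substrate, room temperature 15 min (~20% conversion); fluorescence change normalized, 4-parameter Hill fit.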

[15] = system: Zika virus NS2B-NS3 protease (unlinked complex); assay: Primary screen GU Rhodamine qHTS for Zika virus inhibitors: Unlinked NS2B-NS3 protease assay (AID 1347159); note: nearly all actives have a fitted effect of over 60% in size
How it was run: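 Enzyme 25 nM in Tris-HCl pH 8.0 + 0.01% Tween 20; compounds up to 114 microM, 15 min RT dark; + Rhod110 substrate 1.5 microM; read t0 and 15 min; delta fluorescence → % inhibition → 4-parameter Hill fit.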

[16] = system: Zika virus NS2B-NS3 protease (linked construct); assay: Confirmatory screen NINDS AMC qHTS for Zika virus inhibitors (AID 1347152); note: nearly all actives have a fitted effect of over 70% in size; note: potency is the fitted concentration of half-maximal effect
How it was run: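 Linked NS2B-NS3 protease, 1 nM, in 10 mM Tris-HCl pH 8.0, 0.01% Tween 20; compounds preincubated 15 min at room temperature. Nle-KRR-AMC 10 microM (Km 18.3 µM); 15-min fluorescence change (340/450 nm) fitted to 4-parameter Hill.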

[17] = Confirmatory screen GU Rhodamine qHTS for Zika virus inhibitors qHTS (AID 1347157); details: purified enzyme assay, Rhodamine110 substrate fluorescence, 15 min; note: potency is the fitted concentration of half-maximal effect; nearly all actives have a fitted effect of over 70% in size
How it was run: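 Unlinked NS2B/NS3, 25 nM; Rhod110 peptide, 1.5 microM; compounds, up to 114 microM. Reaction run 15 min at RT in 10 mM Tris-HCl pH 8.0, 0.01% Tween 20; kinetic fluorescence change fitted with a 4-parameter Hill model.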

[18] = ZIKV-mCherry secondary qHTS for Zika virus inhibitors (AID 1347158); note: potency is the fitted concentration of half-maximal effect
How it was run: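 Compounds were tested in Vero monkey kidney cells infected with recombinant mCherry-expressing Zika virus at MOI 1 for 48-72 h at 37 °C. Fixed cells were nuclear-stained and imaged, and infection rate was taken as the fraction of mCherry-positive cells.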

Measured: Potency

C[n+]1c2cc(N)ccc2cc2ccc(N)cc21 (tested in a mixture with another compound)
active: [1] 13.1 µM | [2] 0.827 µM | [3] 5.85 µM | [4] 14.7 µM | [5] 7.37 µM | [6] 16.5 µM | [7] 5.22 µM | [8] 0.657 µM | [9] 5.85 µM | [10] 6.57 µM | [11] 9.27 µM | [12] 8.33 µM

OC[C@H]1O[C@@H](n2cnc3c(=S)nc[nH]c32)[C@H](O)[C@@H]1O
active: [2] 2.93 µM | [3] 2.33 µM | [7] 10.4 µM | [11] 2.33 µM
inactive: [4] | [5] | [8] | [13]

CC(=O)OCC(=O)[C@@]12OC(C)(C)O[C@@H]1C[C@H]1[C@@H]3C[C@H](F)C4=CC(=O)C=C[C@]4(C)[C@@]3(F)[C@@H](O)C[C@@]12C
inactive: [1] | [3] | [4] | [6] | [7] | [8] | [9] | [10] | [12] | [13]

CN(C)/N=N/c1nc[nH]c1C(N)=O
active: [3] 23.3 µM | [4] 0.369 µM
inactive: [2] | [5] | [6] | [7] | [8] | [9] | [10] | [12] | [13]

CN(C)C(=S)SC(=S)N(C)C
inactive: [1] | [5] | [6] | [11] | [12] | [13]
active: [2] 3.69 µM | [3] 3.69 µM | [7] 1.31 µM | [9] 5.22 µM | [10] 4.14 µM

COc1cc(C=C2CCC/C(=C\c3ccc(O)c(OC)c3)C2=O)ccc1O
active: [1] 18.5 µM | [2] 5.85 µM | [3] 0.414 µM | [4] 20.8 µM | [7] 14.7 µM | [8] 9.27 µM | [10] 20.8 µM | [11] 16.5 µM | [12] 18.7 µM
inactive: [5]

NC(=O)CC[C@@H]1NC(=O)[C@H](Cc2ccccc2)NC(=O)[C@H](Cc2ccc(O)cc2)NC(=O)CCSSC[C@@H](C(=O)N2CCC[C@H]2C(=O)N[C@@H](CCCN=C(N)N)C(=O)NCC(N)=O)NC(=O)[C@H](CC(N)=O)NC1=O
not listed: [4] | [8] | [14] | [15] | [16] | [17] | [18]
inactive: all other assays above

CC(=O)OCC(=O)[C@@]12N=C(C)O[C@@H]1C[C@H]1[C@@H]3CCC4=CC(=O)C=C[C@]4(C)[C@H]3[C@@H](O)C[C@@]12C
active: [1] 1.04 µM | [2] 0.657 µM | [3] 0.369 µM | [11] 1.31 µM
inactive: [6] | [13]

CCOc1ccc2nc3cc(N)ccc3c(N)c2c1
active: [3] 2.61 µM | [6] 0.585 µM | [7] 14.7 µM | [12] 14.8 µM | [13] 31.6 µM
inactive: [4] | [9] | [11]

O=C(CCCN1CCC(O)(c2ccc(Br)cc2)CC1)c1ccc(F)cc1
active: [3] 2.61 µM | [7] 18.5 µM
inactive: [1] | [4] | [5] | [6] | [9] | [13]

CC(=O)Oc1ccc(C(c2ccc(OC(C)=O)cc2)c2ccccn2)cc1
inactive: [1] | [5] | [6] | [7] | [8] | [9] | [10] | [12] | [13]
active: [3] 6.57 µM | [4] 1.17 µM

C[C@]12C=CC(=O)C=C1[C@@H](F)C[C@@H]1[C@@H]2[C@@H](O)C[C@@]2(C)[C@H]1CC[C@]2(O)C(=O)CO
not listed: [1] | [7] | [14] | [15] | [16] | [17] | [18]
inactive: all other assays above

CC(=O)[C@H]1CC[C@H]2[C@@H]3C[C@H](C)C4=CC(=O)CC[C@]4(C)[C@H]3[C@@H](O)C[C@]12C
active: [6] 0.329 µM | [7] 10.4 µM
inactive: [1] | [5] | [8] | [9] | [10] | [12] | [13]

Oc1ccc(O)cc1
active: [3] 20.8 µM
not listed: [7] | [9] | [15] | [16] | [17] | [18]
inactive: all other assays above

CC(=O)OCC(=O)[C@@]1(O)[C@H](C)C[C@H]2[C@@H]3CCC4=CC(=O)C=C[C@]4(C)[C@@]3(F)[C@@H](O)C[C@@]21C
active: [3] 18.5 µM | [6] 20.8 µM
inactive: [12] | [13] | [15]

C=C1C[C@H]2[C@@H]3C=C(C)C4=CC(=O)CC[C@]4(C)[C@H]3CC[C@]2(C)[C@@]1(OC(C)=O)C(C)=O
inactive: [1] | [2] | [4] | [5] | [8] | [9] | [10] | [11] | [12]
active: [3] 6.57 µM

CC(=O)O[C@]1(C(C)=O)CC[C@H]2[C@@H]3C[C@H](C)C4=CC(=O)CC[C@]4(C)[C@H]3CC[C@@]21C
inactive: [4] | [5] | [8]

C[C@@H]1CN(CCCn2c3ccccc3c3ccccc32)C[C@H](C)N1
inactive: [4]

CCCCC(=O)O[C@]1(C(=O)CO)CC[C@H]2[C@@H]3CCC4=CC(=O)CC[C@]4(C)[C@H]3[C@@H](O)C[C@@]21C
inactive: [5] | [11]

O=C(Nc1ccc(Oc2ccc(Cl)cc2)c(Cl)c1)c1cc(I)cc(I)c1O
active: [16] 13.6 µM | [17] 6.31 µM | [18] 11.2 µM

CC(C)C[C@H]1C(=O)N2CCC[C@H]2[C@]2(O)O[C@](NC(=O)[C@@H]3C=C4c5cccc6[nH]c(Br)c(c56)C[C@H]4N(C)C3)(C(C)C)C(=O)N12
inactive: [16]
